From ChEMBL document CHEMBL1157539, “Thousands of chemical starting points for antimalarial lead identification” (Nature, 2010)

Each molecule was assayed on HepG2 (assay: GSK_TCMDC: Percent inhibition of human HepG2 cell line. Test compounds present at 10uM.).
Assay type: functional
O=C(Nc1ccc(F)c(Cl)c1)NC1CCN(c2ccnc3cc(Cl)ccc23)C1.O=C(O)C(F)(F)F (stereo not drawn) showed an Inhibition of 37%. For O=C(Nc1cccc(CN2CCCN(Cc3ccc(O)cc3)CC2)c1)c1cc2ccccc2o1.O=C(O)C(F)(F)F, the Inhibition was 10%. CCN(CCCN1CCCCC1)c1cc(C)nc(Nc2ccc(Cl)cc2C)n1.O=C(O)C(F)(F)F showed an Inhibition of 44%. Molecule c1ccc2[nH]c(CN(Cc3nc4ccccc4[nH]3)Cc3nc4ccccc4[nH]3)nc2c1 has an Inhibition of 39%. In the case of CCC(=O)N(c1ccccc1)C1CCN(CCCC(NC(=O)c2cc(C(F)(F)F)cc(C(F)(F)F)c2)c2ccc(Cl)c(Cl)c2)CC1 (stereo not drawn), the Inhibition is reported as 24%. Molecule Cc1ccc(C(=O)Nc2ccc(Nc3ccnc4cc(-c5nccs5)ccc34)cc2O)cc1.Cl has an Inhibition of 100%. With CN1CCN(CCCN(Cc2ccc(-c3ccc(CNCc4ccc5c(c4)OCO5)cc3)cc2)C(=O)Nc2ccccc2)CC1.O=C(O)C(F)(F)F the Inhibition was 36%. In the case of CCOc1ccccc1NC(=O)C(Sc1nc(C)cc(C)c1C#N)c1ccccc1 (stereo not drawn), the Inhibition is reported as 0%. COc1ccc2nccc([C@@H](O)CN3CCC(c4cc(-c5ccc(Cl)cc5)[nH]n4)CC3)c2n1 showed an Inhibition of 43%. Work on CN1CCN(CCNc2c3ccccc3nc3ccc4ccccc4c23)CC1.Cl yielded an Inhibition of 22%. CCN(CC)CCN(Cc1ccc(-c2ccc(C(F)(F)F)cc2)cc1)C(=O)Cn1c(CCc2cccc(F)c2F)nc(=O)c2ccccc21.O=C(O)C(O)C(O)C(=O)O gave an Inhibition of 49%. Molecule CCC(C)Oc1ccc2nc(N)nc(N)c2c1Cl (stereo not drawn) has an Inhibition of 57%. CCOc1cc(C=Cc2nc(O)c3ccccc3n2)cc(Cl)c1O showed an Inhibition of 25%.
